Assay [1] has as its target T1, Dual specificity mitogen-activated protein kinase kinase 6 (Homo sapiens) (UniProt P52564).
T1 sequence (whole entry): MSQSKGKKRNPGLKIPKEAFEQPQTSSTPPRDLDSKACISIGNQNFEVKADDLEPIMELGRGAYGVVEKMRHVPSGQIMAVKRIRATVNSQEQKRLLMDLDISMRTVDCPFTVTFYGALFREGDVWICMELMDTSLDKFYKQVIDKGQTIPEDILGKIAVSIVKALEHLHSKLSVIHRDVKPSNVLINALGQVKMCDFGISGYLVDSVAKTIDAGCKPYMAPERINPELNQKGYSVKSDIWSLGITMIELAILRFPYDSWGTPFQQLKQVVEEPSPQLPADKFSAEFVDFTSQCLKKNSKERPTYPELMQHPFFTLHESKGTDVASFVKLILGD
The settings on record: at 10 µM.

Assay [2] concerns the target T2, Dual specificity mitogen-activated protein kinase kinase 7 (Homo sapiens) (UniProt O14733).
T2 sequence (whole entry): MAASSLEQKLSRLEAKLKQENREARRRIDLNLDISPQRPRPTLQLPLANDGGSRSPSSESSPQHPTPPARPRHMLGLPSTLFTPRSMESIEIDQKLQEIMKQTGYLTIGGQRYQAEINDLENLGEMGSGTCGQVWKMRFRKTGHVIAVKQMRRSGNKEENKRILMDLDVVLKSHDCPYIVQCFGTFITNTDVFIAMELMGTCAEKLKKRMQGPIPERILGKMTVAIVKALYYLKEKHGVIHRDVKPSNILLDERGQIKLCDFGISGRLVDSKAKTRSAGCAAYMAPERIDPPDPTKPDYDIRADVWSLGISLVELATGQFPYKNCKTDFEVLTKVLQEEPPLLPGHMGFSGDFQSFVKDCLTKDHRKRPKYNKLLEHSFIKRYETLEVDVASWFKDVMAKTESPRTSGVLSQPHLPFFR
As to conditions: at 1 µM.

In assay [3] the target is T2, Dual specificity mitogen-activated protein kinase kinase 7 (Homo sapiens). As to conditions: at 10 µM.
Assay [4] deals with Myosin light chain kinase, smooth muscle (Homo sapiens) (UniProt Q15746). As to conditions: at 1 µM.
The target is the same in assay [5]. The settings on record: at 10 µM.
Assay [6] has as its target Mitogen-activated protein kinase kinase kinase 9 (Homo sapiens) (UniProt P80192). The settings on record: at 1 µM.
For assay [7] the target is unchanged. As to conditions: at 10 µM.
The target of assay [8] is Serine/threonine-protein kinase MRCK alpha (Homo sapiens) (UniProt Q5VT25). The settings on record: at 1 µM.
Assay [9] has the same target. The settings on record: at 10 µM.
In assay [10] the target is Serine/threonine-protein kinase MRCK beta (Homo sapiens) (UniProt Q9Y5S2). The settings on record: at 1 µM.
For assay [11] the target is unchanged. As to conditions: at 10 µM.
Assay [12] deals with Ribosomal protein S6 kinase alpha-5 (Homo sapiens) (UniProt O75582). The settings on record: at 1 µM.
Assay [13] shares this target. The settings on record: at 10 µM.
The target in assay [14] is Ribosomal protein S6 kinase alpha-4 (Homo sapiens) (UniProt O75676). As to conditions: at 1 µM.
Assay [15] shares this target. The settings on record: at 10 µM.
Assay [16] addresses SRSF protein kinase 3 (Homo sapiens) (UniProt Q9UPE1). The settings on record: at 1 µM.
Assay [17] shares this target. As to conditions: at 10 µM.
For assay [18], the target named is T3, Serine/threonine-protein kinase 4 (Homo sapiens) (UniProt Q13043).
T3 sequence (whole entry): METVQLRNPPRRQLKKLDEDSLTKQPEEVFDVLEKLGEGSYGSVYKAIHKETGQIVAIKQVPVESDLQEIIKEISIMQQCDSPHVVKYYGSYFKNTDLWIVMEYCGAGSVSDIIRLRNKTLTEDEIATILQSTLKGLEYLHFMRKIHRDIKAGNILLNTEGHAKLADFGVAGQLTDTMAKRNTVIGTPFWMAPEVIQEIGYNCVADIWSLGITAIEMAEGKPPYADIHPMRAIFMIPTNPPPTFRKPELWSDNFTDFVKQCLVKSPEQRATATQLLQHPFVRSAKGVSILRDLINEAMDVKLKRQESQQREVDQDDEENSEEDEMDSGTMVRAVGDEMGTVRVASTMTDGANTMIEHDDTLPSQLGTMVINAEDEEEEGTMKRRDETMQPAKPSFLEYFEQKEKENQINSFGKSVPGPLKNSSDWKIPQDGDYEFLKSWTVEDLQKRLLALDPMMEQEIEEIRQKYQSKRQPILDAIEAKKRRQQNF
The settings on record: at 1 µM.

The target in assay [19] is T3, Serine/threonine-protein kinase 4 (Homo sapiens). As to conditions: at 10 µM.
In assay [20] the target is T1, Dual specificity mitogen-activated protein kinase kinase 6 (Homo sapiens). The settings on record: at 1 µM.

Molecules are shown by their SMILES.

Chain of Serine/threonine-protein kinase MRCK alpha (Homo sapiens) (Q5VT25 whole entry): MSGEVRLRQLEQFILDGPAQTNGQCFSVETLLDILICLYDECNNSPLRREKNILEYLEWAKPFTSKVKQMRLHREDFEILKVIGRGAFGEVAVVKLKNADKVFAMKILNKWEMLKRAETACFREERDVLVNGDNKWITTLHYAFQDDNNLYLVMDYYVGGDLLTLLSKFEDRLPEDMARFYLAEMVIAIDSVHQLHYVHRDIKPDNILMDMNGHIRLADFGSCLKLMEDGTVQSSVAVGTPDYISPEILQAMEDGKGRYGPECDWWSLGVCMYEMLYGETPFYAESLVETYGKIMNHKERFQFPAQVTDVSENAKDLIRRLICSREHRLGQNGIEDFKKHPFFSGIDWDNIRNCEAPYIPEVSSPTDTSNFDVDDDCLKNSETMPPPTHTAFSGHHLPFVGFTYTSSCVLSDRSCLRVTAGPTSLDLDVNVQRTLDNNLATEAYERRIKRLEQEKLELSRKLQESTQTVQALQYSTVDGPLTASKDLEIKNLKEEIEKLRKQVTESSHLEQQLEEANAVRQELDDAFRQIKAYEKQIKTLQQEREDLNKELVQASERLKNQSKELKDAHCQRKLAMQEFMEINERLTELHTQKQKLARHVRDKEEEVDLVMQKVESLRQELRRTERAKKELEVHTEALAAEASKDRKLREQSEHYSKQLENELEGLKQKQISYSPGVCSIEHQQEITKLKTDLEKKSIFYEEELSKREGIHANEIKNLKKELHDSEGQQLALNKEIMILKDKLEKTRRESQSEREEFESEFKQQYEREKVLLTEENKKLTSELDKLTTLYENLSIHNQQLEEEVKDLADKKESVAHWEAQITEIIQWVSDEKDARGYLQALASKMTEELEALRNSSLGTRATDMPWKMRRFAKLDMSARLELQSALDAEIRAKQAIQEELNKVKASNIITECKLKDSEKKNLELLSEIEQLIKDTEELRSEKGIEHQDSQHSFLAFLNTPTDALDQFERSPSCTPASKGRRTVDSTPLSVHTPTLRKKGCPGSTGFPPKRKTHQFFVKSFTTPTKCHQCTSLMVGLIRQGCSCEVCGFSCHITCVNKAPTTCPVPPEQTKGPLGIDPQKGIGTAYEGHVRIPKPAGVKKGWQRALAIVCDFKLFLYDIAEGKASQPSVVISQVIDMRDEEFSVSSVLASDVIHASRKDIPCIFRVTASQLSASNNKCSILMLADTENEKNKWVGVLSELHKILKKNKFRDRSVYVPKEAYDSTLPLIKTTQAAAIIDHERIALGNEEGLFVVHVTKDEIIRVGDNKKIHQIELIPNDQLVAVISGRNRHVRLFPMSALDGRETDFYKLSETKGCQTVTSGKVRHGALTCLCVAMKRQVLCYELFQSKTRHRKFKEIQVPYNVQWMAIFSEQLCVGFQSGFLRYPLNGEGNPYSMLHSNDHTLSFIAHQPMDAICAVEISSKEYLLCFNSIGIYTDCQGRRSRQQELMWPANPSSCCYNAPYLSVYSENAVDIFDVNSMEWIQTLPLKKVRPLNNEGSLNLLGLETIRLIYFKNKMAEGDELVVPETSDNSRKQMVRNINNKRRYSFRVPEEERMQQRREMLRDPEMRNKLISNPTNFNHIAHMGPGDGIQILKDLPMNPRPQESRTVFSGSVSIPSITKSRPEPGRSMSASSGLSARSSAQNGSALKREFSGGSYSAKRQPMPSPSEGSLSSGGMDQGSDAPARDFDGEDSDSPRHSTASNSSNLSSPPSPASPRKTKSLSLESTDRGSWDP
Chain of SRSF protein kinase 3 (Homo sapiens) (Q9UPE1 whole entry): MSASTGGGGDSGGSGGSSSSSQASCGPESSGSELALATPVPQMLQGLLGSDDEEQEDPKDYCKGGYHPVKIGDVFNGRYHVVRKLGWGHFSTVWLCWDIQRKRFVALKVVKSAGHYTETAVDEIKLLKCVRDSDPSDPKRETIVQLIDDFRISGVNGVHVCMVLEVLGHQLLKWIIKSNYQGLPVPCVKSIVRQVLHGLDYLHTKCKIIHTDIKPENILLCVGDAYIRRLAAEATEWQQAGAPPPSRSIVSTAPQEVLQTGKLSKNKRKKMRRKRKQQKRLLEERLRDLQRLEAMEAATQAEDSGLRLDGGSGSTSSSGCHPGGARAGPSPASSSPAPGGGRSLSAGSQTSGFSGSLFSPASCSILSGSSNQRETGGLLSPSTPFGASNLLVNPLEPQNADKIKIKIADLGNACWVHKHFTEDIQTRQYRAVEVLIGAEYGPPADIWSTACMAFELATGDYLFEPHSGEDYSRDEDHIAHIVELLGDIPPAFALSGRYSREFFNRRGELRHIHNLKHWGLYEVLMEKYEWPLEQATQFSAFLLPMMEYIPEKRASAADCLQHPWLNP
Chain of Mitogen-activated protein kinase kinase kinase 9 (Homo sapiens) (P80192 whole entry, looked up): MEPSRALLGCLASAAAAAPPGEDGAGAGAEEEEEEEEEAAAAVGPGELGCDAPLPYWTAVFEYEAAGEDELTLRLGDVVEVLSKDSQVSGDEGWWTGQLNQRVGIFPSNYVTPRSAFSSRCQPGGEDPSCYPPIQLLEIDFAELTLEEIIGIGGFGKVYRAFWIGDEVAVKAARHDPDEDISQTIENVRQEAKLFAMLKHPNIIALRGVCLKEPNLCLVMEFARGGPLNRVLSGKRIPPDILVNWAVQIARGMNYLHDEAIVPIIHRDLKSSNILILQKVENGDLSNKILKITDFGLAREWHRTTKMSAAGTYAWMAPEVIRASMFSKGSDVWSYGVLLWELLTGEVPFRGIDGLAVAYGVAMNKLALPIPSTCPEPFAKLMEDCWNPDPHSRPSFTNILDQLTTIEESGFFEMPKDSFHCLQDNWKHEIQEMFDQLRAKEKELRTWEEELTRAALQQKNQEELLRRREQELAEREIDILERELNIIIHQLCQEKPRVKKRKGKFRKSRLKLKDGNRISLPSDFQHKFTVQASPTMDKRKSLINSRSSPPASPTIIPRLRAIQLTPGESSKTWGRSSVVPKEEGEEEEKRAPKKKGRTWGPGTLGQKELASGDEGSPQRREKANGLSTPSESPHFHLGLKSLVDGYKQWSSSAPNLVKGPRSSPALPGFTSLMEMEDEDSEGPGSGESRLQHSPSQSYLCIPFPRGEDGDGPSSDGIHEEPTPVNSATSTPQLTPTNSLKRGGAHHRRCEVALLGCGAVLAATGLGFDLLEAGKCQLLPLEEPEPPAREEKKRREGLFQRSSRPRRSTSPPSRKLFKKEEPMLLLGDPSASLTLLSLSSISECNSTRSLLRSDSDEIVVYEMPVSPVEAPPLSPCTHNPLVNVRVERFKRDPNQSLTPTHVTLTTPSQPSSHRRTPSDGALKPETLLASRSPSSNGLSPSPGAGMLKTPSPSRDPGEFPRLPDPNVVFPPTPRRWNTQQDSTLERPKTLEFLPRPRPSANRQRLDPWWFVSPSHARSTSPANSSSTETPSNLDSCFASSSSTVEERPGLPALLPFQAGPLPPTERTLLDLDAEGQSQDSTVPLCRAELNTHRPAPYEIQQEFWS
Chain of Ribosomal protein S6 kinase alpha-4 (Homo sapiens) (O75676 whole entry, looked up): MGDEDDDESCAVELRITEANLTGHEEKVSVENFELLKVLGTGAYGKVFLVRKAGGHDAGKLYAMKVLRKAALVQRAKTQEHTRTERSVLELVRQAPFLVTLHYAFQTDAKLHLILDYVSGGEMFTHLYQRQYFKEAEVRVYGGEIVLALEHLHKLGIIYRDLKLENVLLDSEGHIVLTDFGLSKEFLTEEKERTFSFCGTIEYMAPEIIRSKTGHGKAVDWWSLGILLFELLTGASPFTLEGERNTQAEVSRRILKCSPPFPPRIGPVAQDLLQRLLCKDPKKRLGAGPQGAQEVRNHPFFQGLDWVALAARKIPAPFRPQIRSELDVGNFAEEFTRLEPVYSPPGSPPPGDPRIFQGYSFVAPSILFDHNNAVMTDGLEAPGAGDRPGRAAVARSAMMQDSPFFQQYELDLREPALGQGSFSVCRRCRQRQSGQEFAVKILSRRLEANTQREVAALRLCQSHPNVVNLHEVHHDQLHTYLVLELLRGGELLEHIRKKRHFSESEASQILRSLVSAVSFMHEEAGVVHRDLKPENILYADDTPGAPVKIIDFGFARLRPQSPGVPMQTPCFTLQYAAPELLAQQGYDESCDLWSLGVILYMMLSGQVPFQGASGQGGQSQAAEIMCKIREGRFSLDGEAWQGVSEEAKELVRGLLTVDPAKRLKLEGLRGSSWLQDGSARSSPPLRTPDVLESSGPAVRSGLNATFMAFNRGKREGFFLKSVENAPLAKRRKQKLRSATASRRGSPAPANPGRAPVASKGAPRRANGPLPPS
Chain of Ribosomal protein S6 kinase alpha-5 (Homo sapiens) (O75582 whole entry, looked up): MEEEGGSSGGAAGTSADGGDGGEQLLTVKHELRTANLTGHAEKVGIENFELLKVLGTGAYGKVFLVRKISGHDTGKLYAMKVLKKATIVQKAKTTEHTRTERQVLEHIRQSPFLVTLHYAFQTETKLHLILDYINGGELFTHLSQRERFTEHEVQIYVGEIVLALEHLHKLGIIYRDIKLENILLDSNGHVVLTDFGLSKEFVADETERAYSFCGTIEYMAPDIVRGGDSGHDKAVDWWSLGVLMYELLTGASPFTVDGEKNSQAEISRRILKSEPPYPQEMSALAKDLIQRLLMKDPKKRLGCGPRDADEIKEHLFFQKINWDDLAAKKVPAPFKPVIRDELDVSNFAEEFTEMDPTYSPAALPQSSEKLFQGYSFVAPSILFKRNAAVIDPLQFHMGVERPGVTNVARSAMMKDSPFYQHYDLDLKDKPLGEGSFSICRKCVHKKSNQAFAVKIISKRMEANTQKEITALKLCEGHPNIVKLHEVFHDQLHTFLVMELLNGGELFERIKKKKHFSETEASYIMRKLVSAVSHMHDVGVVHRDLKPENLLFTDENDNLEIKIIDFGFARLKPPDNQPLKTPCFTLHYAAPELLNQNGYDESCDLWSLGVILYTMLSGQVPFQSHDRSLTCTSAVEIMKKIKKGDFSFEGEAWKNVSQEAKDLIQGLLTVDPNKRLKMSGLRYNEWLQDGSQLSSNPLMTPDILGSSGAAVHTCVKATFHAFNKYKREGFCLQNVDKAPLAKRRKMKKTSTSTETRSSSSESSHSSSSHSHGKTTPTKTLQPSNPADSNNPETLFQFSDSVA

`Cn1nc2c3c(cccc31)C(=O)c1ccccc1-2`: the residual activity was 70% in assay [1]; 84% in assay [2]; 53% in assay [3]; 65% in assay [4]; 49% in assay [5]; 74% in assay [6]. Further, the residual activity was determined as 28% in assay [7]; 108% in assay [8]; 99% in [9]; 92% in assay [10]; 85% in [11]; 99% in assay [12]. Further, the residual activity in [13] came to 83%; in assay [14], 93%; in [15], 79%; in assay [16] it was 98%; in [17] it was 97%; in assay [18], 72%. Further, the residual activity in assay [19] was found to be 72%.

For `O=C1NC(=O)/C(=C/c2ccc3c(c2)OC(F)(F)O3)S1`, the residual activity in assay [20] was 72%; in assay [1], 93%; in assay [2], 96%; in assay [3], 99%; in assay [4], 77%; in [5], 72%. Besides, the residual activity in assay [6] came to 96%; in assay [7], 99%; in [8], 112%; in assay [9] it was 104%; in [10], 106%; in [11] it was 85%. Moreover, the residual activity in [12] turned out to be 133%; in assay [13] it was 112%; in [14], 105%; in assay [15] it was 97%; in assay [16] it was 100%; in assay [17] it was 74%. The residual activity is 100% in assay [18] and 107% in [19].

Turning to `Oc1n[nH]c2nnc(-c3c(-c4ccccc4)nn4ccccc34)cc12`, the residual activity in assay [20] amounted to 126%; in assay [1] it was 89%; in assay [2], 95%; in assay [3], 101%; in assay [4] it was 84%; in assay [5], 52%. The residual activity in [6] amounted to 89%; in assay [7], 48%; in assay [8], 94%; in assay [9] it was 79%; in [10], 88%; in [11] it was 83%. The residual activity in [12] came out at 109%; in assay [13] it was 111%; in [14], 92%; in assay [15], 87%; in assay [16] it was 98%; in [17], 73%. The residual activity in assay [18] worked out at 72%; in [19], 96%.

For `Cc1cccc(-c2[nH]c(C(C)(C)C)nc2-c2ccc3c(c2)OCO3)n1`, the residual activity in assay [20] is 70%; in assay [1], 39%; in [2], 107%; in assay [3], 83%; in assay [4] it was 84%; in assay [5], 90%. Moreover, the residual activity in [6] turned out to be 99%; in assay [10], 83%; in assay [11] it was 86%; in assay [12] it was 135%; in assay [14], 97%; in [15] it was 104%. The residual activity in assay [18] stood at 102%; in assay [19], 105%.

Take `CCN(CC)C(=O)c1ccc(Nc2nc(OCC3CCCCC3)c3nc[nH]c3n2)cc1`: the residual activity in assay [20] worked out at 75%; in [1], 41%; in [2] it was 56%; in assay [3], 16%; in [6], 2%; in assay [7], 1%. The residual activity in assay [8] came out at 99%; in [9] it was 73%; in assay [11], 34%; in assay [12], 100%; in [13] it was 69%; in [14], 64%. The residual activity worked out at 23% in assay [15]; 66% in [16]; 15% in assay [17]; 36% in assay [18]; 5% in assay [19].

For `Cc1nc(-c2ccccc2)c(-c2ccncc2)o1`, the residual activity turned out to be 99% in assay [20]; 37% in assay [1]; 100% in assay [2]; 103% in assay [3]; 106% in [4]; 88% in assay [5]. The residual activity in [6] was found to be 106%; in assay [7], 102%; in [8], 114%; in assay [9] it was 129%; in assay [10], 105%; in [11], 96%. In addition, the residual activity in assay [12] worked out at 99%; in [13], 94%; in [14] it was 103%; in assay [15] it was 77%; in [16], 112%; in [17], 99%. In addition, in assay [19], the residual activity was found to be 110%.

As for `COc1cc2ncc(-c3ccccc3)nc2cc1OC`, the residual activity amounted to 92% in [20]; 92% in [1]; 90% in assay [2]; 90% in assay [3]; 78% in [4]; 86% in assay [5]. In addition, the residual activity in assay [6] amounted to 94%; in [7] it was 60%; in assay [9], 93%; in assay [10], 98%; in [11], 79%; in assay [14], 83%. Further, the residual activity in [15] worked out at 88%; in [16], 134%; in assay [17], 92%.

The values are drawn from ChEMBL document CHEMBL2218924, “A broad activity screen in support of a chemogenomic map for kinase signalling research and drug discovery” (Biochem J, 2013).
